The panel holds about 79,000 compounds, 15% with a hit somewhere; the sample as a whole holds those more often. Active and inactive are the calls of the source. Cut-off read from the data, not from the text of the source: active = growth inhibition above about 70%; inactive = the rest.
Key:
[1] = NCI Yeast Anticancer Drug Screen. Data for the rad50 strain (AID 155);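 note: 0% = growth of vehicle-only cultures of the same strain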; details: S. cerevisiae rad50 strain growth inhibition; at 50.0 µM; active compounds read high
Method in brief: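 Cells are treated with compound, grown, and their growth is then scored against vehicle-only cultures of the same repair-deficient yeast strain.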

[2] = NCI Yeast Anticancer Drug Screen. Data for the mec2-1 strain (AID 157); details: S. cerevisiae mec2-1 strain, at 50.0 µM, active compounds read high
Method in brief: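 Readout is yeast growth inhibition, normalised to vehicle-treated controls, in the mec2-1 strain exposed to compound.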

[3] = NCI Yeast Anticancer Drug Screen. Data for the sgs1 mgt1 strain (AID 161);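 note: 0% = growth of cultures given vehicle only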; details: S. cerevisiae sgs1 mgt1 strain, at 50.0 µM, active compounds read high
Method in brief: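 Percent growth inhibition was derived by comparing compound-exposed mutant yeast with vehicle-exposed cultures. The strain carries alterations in DNA damage repair.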

[4] = NCI Yeast Anticancer Drug Screen. Data for the cln2 rad14 strain (AID 165);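 note: 0% = growth equal to vehicle treated cultures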; details: S. cerevisiae cln2 rad14 strain, at 50.0 µM, active compounds read high
Method in brief: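 Relative to vehicle controls, growth inhibition of compound-treated cln2 rad14 yeast was recorded.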

[5] = NCI Yeast Anticancer Drug Screen. Data for the bub3 strain (AID 167); details: S. cerevisiae bub3 mutant strain, at 50.0 µM, active compounds read high
Method in brief: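 Part of a panel of yeast mutants defective in DNA damage repair or cell cycle regulation. Each strain is grown with compound, and inhibition is calculated relative to solvent-treated cultures.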

[6] = NCI Yeast Anticancer Drug Screen. Data for the mlh1 rad18 strain (AID 175); details: S. cerevisiae mlh1 rad18 strain growth inhibition; at 50.0 µM; active compounds read high
Method in brief: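 Test agents were incubated with a yeast strain of defined genotype (DNA damage repair defect). Inhibition of growth was derived by comparison with vehicle-exposed cultures.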

Measured: growth inhibition

CCC1(CC)OC(=O)C(=O)N1N(C)C
inactive: [1] -16.9% | [2] -0.8% | [3] -13.9% | [4] -15.2% | [5] -10.9% | [6] -13.7%

O=C1c2ccccc2C(=O)N1C1(C(=O)NC2(C(=O)O)CCCC2)CCCC1
inactive: [1] -2.5% | [2] -7.8% | [3] -37.8% | [4] 2.6% | [5] -38.1% | [6] -8.6%

CCn1cc2c(=O)n3ncn(-c4ccc(Br)cc4)c3nc2n1
inactive: [1] -8.05% | [2] 9.75% | [3] 3.2% | [4] -16.4% | [5] -28.8% | [6] -12.2%

CC1CNCC(C)N1C(=O)c1ccccc1 (stereo unspecified)
inactive: [1] 3.85% | [2] 5.15% | [3] -7.7% | [4] 3.25% | [5] 1.5% | [6] -39.5%

CCOC(=O)N1C(=O)c2ccccc2C1=O
inactive: [1] -7.35% | [2] -13.2% | [3] -16.8% | [4] -8.75% | [5] -13.3% | [6] -9.25%

Cc1ccccc1C(=O)c1ccc2ccccc2c1
inactive: [1] 11.4% | [2] 26.2% | [3] 28.2% | [4] 9.35% | [5] 9.3% | [6] 25.4%

CCC(O)(CC)c1ccc2ncccc2c1
inactive: [1] 3.6% | [2] 6.05% | [3] 7.7% | [4] -19.1% | [5] -6.65% | [6] 7%

CC[N+](C)(CC)CCOc1nc2c(c(=O)n(C)c(=O)n2C)n1C
inactive: [1] -9.5% | [2] -6.85% | [3] -6.05% | [4] 5.25% | [5] -22.5% | [6] -2.65%

NNC(=O)CCC(=O)NC1C2CC3CC(C2)CC1C3 (stereo unspecified)
inactive: [1] -23.6% | [2] -15.4% | [3] -18.6% | [4] -0.85% | [5] -10.7% | [6] 25.2%

CCN(CCOC(=O)Nc1ccc(Cl)cc1)C(=O)Nc1ccc(Cl)cc1
inactive: [1] -1.75% | [2] -36.8% | [3] 16.4% | [4] 2.8% | [5] -8.55% | [6] -18.2%

CC(C)CCCC(C)C1CCC2C3CC=C4CC(OCCC(C)C)CCC4(C)C3CCC12C (stereo unspecified)
inactive: [1] 55.5% | [2] 66.7% | [3] 29.4%
active: [4] 84.3% | [5] 98.1% | [6] 90.4%

O=C1Cc2c([nH]c3ccccc23)-c2ccccc2N1
inactive: [1] 25.1% | [2] 13.9% | [3] 13.8% | [4] 5.05% | [5] 35.8% | [6] 21.1%

CC1=CC2C(c3ccccc3)Nc3ccccc3N2C1=O (stereo unspecified)
inactive: [1] 32.6% | [2] 8.4% | [3] 10.2% | [4] 8.45% | [5] -8.65% | [6] -6.45%

N#Cc1ccc[n+]([O-])c1
inactive: [1] -8.8% | [2] -6.1% | [3] 0.05% | [4] -0.7% | [5] 7.65% | [6] -4.6%

O=C1c2ccccc2C(O)(C#Cc2ccccc2)c2c1c(-c1ccccc1)c1ccccc1c2-c1ccccc1 (stereo unspecified)
inactive: [1] 14.7% | [2] 6.15% | [3] 15.7% | [4] 9.75% | [5] -8.3% | [6] 10.4%

c1cc(Cc2ccsc2)cs1
inactive: [1] -8.2% | [2] 4.1% | [3] -4.5% | [4] -7.1% | [5] -11.7% | [6] -10.8%

Cc1ccccc1C1OC2=C(Nc3ccc(Cl)cc3N2)C1=O (stereo unspecified)
inactive: [1] 15.6% | [2] -1.65% | [3] 10.3% | [4] 9.85% | [5] -11.8% | [6] 25.2%

C/C(=C\C(C)(C)c1ccccc1)c1ccccc1
inactive: [1] -14.9% | [2] -31.6% | [3] -3.75% | [4] -8.35% | [5] 9.2% | [6] -25.1%

CCOC(=O)c1oc2cc(O)cc(O)c2c(=O)c1-c1ccc(OC)cc1
inactive: [1] 7.8% | [2] -30.4% | [3] 11.6% | [4] 11.1% | [5] 3.1% | [6] 0.35%

Cc1ccccc1NC(=O)C(=O)C(C#N)c1ccc(Cl)cc1Cl (stereo unspecified)
inactive: [1] -19.3% | [2] 6% | [3] 24.8% | [4] -19.6% | [5] 7.3% | [6] 19.9%

CNc1ncnc2nc(C)c(C)nc12
inactive: [1] -14.1% | [2] 35.6% | [3] -7.4% | [4] 8.4% | [5] -6.05% | [6] 18.7%

CC(=O)O[C@]12CCCCCCC1C1(O)C(O)CCC[C@H]12 (stereo partly specified)
inactive: [1] -23.6% | [2] -1.95% | [3] -53.2% | [4] -8.95% | [5] -22.2% | [6] -36.6%

Cc1cc(=O)[nH]c2[nH][nH]c(=O)c12
inactive: [1] -12.3% | [2] -28.6% | [3] -43.6% | [4] -7.35% | [5] 2.85% | [6] -8.8%

CC1NC(=O)CC(c2ccccc2)N(N=O)C1c1ccccc1 (stereo unspecified)
inactive: [1] -53.5% | [2] -3.3% | [3] -4.1% | [4] -7% | [5] -9.05% | [6] 8.65%

O=C(CC1C(=O)Nc2ccccc2S1=O)Nc1ccc(Cl)cc1 (stereo unspecified)
inactive: [1] 41.9% | [2] 38% | [3] 59.8% | [4] 18.4% | [5] 48% | [6] 56.3%

CCOP(=O)(OCC)C([O][Sb]([O]CC(C)Cl)[O]CC(C)Cl)c1ccc(OC)cc1 (stereo unspecified)
inactive: [1] -41.9% | [2] -4.85% | [3] -10.9% | [4] -2.45% | [5] 2.05% | [6] -18.6%

O=C(C[N+](=O)[O-])OCc1ccccc1
inactive: [1] 14.8% | [2] 22.8% | [3] 6.4% | [4] -18.1% | [5] -0.4% | [6] 4.65%

C=C(C)CN(C#N)CC(=C)C
inactive: [1] -15.2% | [2] 10.6% | [3] 6.35% | [4] -17.2% | [5] -3.95% | [6] 3.45%

CC(=O)Oc1ccccc1OC(=S)N(C)C
inactive: [1] 11.2% | [2] -7.35% | [3] -5.5% | [4] -39.2% | [5] 15.8% | [6] -26.8%

CN(C)Cc1c(CC(O)(c2ccccc2)c2ccccc2)ccc2ccccc12
inactive: [1] 10.8% | [2] -4.75% | [3] -12.2% | [4] -0.55% | [5] -1.2% | [6] 5.6%

NNC(=S)NC1CCCCC1
inactive: [1] 29.8% | [2] -4.45% | [3] 29.8% | [4] 12.2% | [5] 16.9% | [6] 36%

COC1CCC2(C)C3CCC4C(=CCC5C(C)(C)C(=O)CCC45C)CC3(C)CCC2C1(C)C (stereo unspecified)
inactive: [1] 16.3% | [2] -11.3% | [3] -8.55% | [4] -12.8% | [5] -2.2% | [6] -12.1%

COCC(C)(c1cn(C)c2ccccc12)c1cn(C)c2ccccc12
inactive: [1] -2.5% | [2] -19.2% | [3] -11.4% | [4] -17.9% | [5] 5.05% | [6] -10.1%

C[N+](C)(C)C=Nc1cccc2c1CCCC2
inactive: [1] 2.6% | [2] -37.8% | [3] -26.4% | [4] -7.05% | [5] 6.05% | [6] 1.55%

CSC(=N\N=C\c1c(F)cccc1Cl)/N=C/N(C)C
inactive: [1] 8.7% | [2] -4.1% | [3] 12.7% | [4] 14.8% | [5] -2.85% | [6] 4%

Cc1ccccc1NC(=O)NN
inactive: [1] -32.1% | [2] -24.1% | [3] -31.4% | [4] 10.8% | [5] -16.6% | [6] -5.35%

Cc1ccnc2[nH]c(-c3cccc(Cl)c3)cc(=O)c12
inactive: [1] -23.4% | [2] -18.6% | [3] -41% | [4] -33% | [5] -24.8% | [6] -58.5%

CCCC(=O)Nc1cc([N+](=O)[O-])c([N+](=O)[O-])cc1OC
inactive: [1] -3.7% | [2] -2.55% | [3] 0% | [4] 1.65% | [5] 13.8% | [6] -3%

NNC(=O)C(CC(C(=O)NN)C(=O)NN)C(=O)NN
inactive: [1] 47.5% | [2] -1.5% | [3] 5.25% | [4] -22.5% | [5] 13.9% | [6] 29.7%

CCCC(=O)Nc1cc(/C=C/C(=O)N2C[C@H]3C[C@@]34C2=CC(=O)c2[nH]cc(C)c24)n(C)c1
active: [1] 80.2% | [2] 89.3% | [3] 83.7% | [4] 81.2% | [6] 84.2%
inactive: [5] 58%

CSC1(C)C(=O)Nc2cc(C(F)(F)F)ccc21 (stereo unspecified)
inactive: [1] 17.6% | [2] 1.5% | [3] 1.65% | [4] 17.4% | [5] 2% | [6] 3.4%
